Reference: PubChem BioAssay (NCI)
The panel holds about 83,000 compounds, 20% with a hit somewhere; the sample as a whole holds those more often.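 Percent growth is the endpoint: 0 to 100 indicates growth inhibition (40 means 60% inhibition), 0 means no net growth, and negative values indicate cell death.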 Values without a mark were called inactive. Active and inactive are the calls of the source. Rule for the calls: active = growth percent below 10; inactive = the rest.

What was measured:
Assay in all cases: NCI-60 one-dose screen, 48 h (100 = growth as untreated, 0 = no growth, -100 = all killed)
Conditions in all cases: 10 µM unless noted
DU-145 prostate = tested on: DU-145 prostate
K-562 leukemia = tested on: K-562 leukemia
MALME-3M melanoma = tested on: MALME-3M melanoma
MDA-MB-231 breast = tested on: MDA-MB-231 breast
RXF 393 renal = tested on: RXF 393 renal
SF-268 CNS = tested on: SF-268 CNS
SF-295 CNS = tested on: SF-295 CNS
SF-539 CNS = tested on: SF-539 CNS
UACC-257 melanoma = tested on: UACC-257 melanoma
M14 melanoma = tested on: M14 melanoma

| Compound | growth (DU-145 prostate) | growth (K-562 leukemia) | growth (MALME-3M melanoma) | growth (MDA-MB-231 breast) | growth (RXF 393 renal) | growth (SF-268 CNS) | growth (SF-295 CNS) | growth (SF-539 CNS) | growth (UACC-257 melanoma) | growth (M14 melanoma) |
| --- | --- | --- | --- | --- | --- | --- | --- | --- | --- | --- |
| O=C(NNC(=O)c1ccc(NC(=O)c2ccccn2)cc1)Nc1ccc2ccccc2c1 | 110% | 106% | 123% | 115% | 116% | 101% | 103% | 69% | 120% | 115% |
| CN1CCN(c2ccc3nc4c(nc3c2C(F)(F)F)C(=O)c2ncccc2C4=O)CC1 | -85.7% (active) | -6.72% (active) | -99.2% (active) | -5.99% (active) | 38.4% | 1.96% (active) | -61.6% (active) | -52.4% (active) | -82.3% (active) | -89.6% (active) |
| CN(C)CCCC1(c2ccc(F)cc2)OCc2cc(-c3cc4ccccc4s3)ccc21 (stereo not given) | 18% | -17.5% (active) | -77.4% (active) | -42.4% (active) | 34.8% | 38.3% | 70.4% | -58.8% (active) | -29.1% (active) | -68.7% (active) |
| O=C1/C(=C\c2cccc3nccnc23)SC(=S)N1CCc1ccc(O)cc1 | 98.1% | 88.5% | 87.3% | 83.8% | 107% | 97% | 101% | 97.7% | 100% | 96.3% |
| N#Cc1cccc(C2C3=C(COC3=O)N(CCO)c3cc4c(cc32)OCO4)c1 (stereo not given) | 37.3% | 9.87% (active) | 49.6% | 59.4% | 41.5% | 40.3% | 4.98% (active) | 8.85% (active) | 55.3% | 14.5% |
| CC1=C(C(=O)Nc2nc(-c3ccc(Cl)cc3)cs2)[C@H](c2ccc(O)cc2)NC(=O)N1 | 98% | 96.8% | 99.6% | 90.2% | 104% | 87.1% | 95.7% | 99.3% | 105% | 98.1% |
| CN1C(=O)/C(=C2\SC(=Nc3ccccc3)N(Nc3ccccc3)C2=O)c2ccccc21 | 109% | 99.5% | 110% | 91.4% | 109% | 95.4% | 105% | 94.9% | 106% | 101% |
| O=c1nc(-c2ccccc2)c2cc(-c3ccc(C(F)(F)F)nc3)ccc2[nH]1 | 103% | 103% | 111% | 91.9% | 105% | 98.1% | 103% | 93.2% | 109% | 98.6% |
| COc1ccc(CCN(CC(=O)N(CC(N)=O)C2CCC[C@@H]2OCc2ccccc2)C(=O)CN(C(=O)CN(CCc2ccc(Cl)cc2)C(=O)CN(C(=O)CN(C)Cc2ccccc2F)[C@H](C)C2CCCCC2)[C@H](C)C2CCCCC2)cc1OC (stereo not given in full) | 43.7% | 10.4% | 51.7% | 29.7% | -10% (active) | 26.5% | -0.412% (active) | 33.7% | -5.66% (active) | 19.3% |
| C#CCn1cnc2cnc(Nc3cccc(NC(=O)C=C)c3)nc21 | 93.5% [6.25 µM] | 5.9% [6.25 µM] (active) | 76.7% [6.25 µM] | 81.5% [6.25 µM] | 86.6% [6.25 µM] | 84.7% [6.25 µM] | 72.4% [6.25 µM] | 72.3% [6.25 µM] | 61.5% [6.25 µM] | 62% [6.25 µM] |
| Cc1c2ccncc2c(C)c2c1c1cc(CO)ccc1n2C | -2.14% (active) | 6.77% (active) | -1.68% (active) | -8.51% (active) | 11.9% | 14.4% | 3.5% (active) | 17.2% | -39.2% (active) | -22.9% (active) |
| O=C1/C(=C\c2ccccn2)c2ccccc2N1c1c(Cl)cccc1Cl | -0.0912% (active) | 9.42% (active) | 67.3% | 15.7% | -35.2% (active) | 7.81% (active) | 12.3% | 1.27% (active) | 59.3% | -43.6% (active) |
| CN(C)c1ccc(-c2ccc3c(c2)c(-c2ccccc2)nc(=O)n3C)cn1 | 69.7% | 3.37% (active) | 62.6% | 50.4% | 61.3% | 46.2% | 31.3% | 14.2% | 57.5% | 20.7% |
| COc1cc(-c2nc3sccn3c2-c2ccnc(NCCNS(=O)(=O)c3ccc(Cl)cc3)n2)ccc1F | 32.3% | 13.6% | 31.3% | 69% | 33.2% | 30.6% | 40.5% | 80% | 45.1% | 21.5% |
| Cc1n[nH]c2ccc(Br)cc2c1=O | 104% | 91.4% | 97.4% | 121% | 103% | 107% | 87% | 98.1% | 108% | 103% |
| Cn1cc(-c2ccc(-c3cn(C)c4ccc(Cl)cc34)[nH]2)c2cc(Cl)ccc21 | 32% | -29.8% (active) | -59.1% (active) | -48.5% (active) | -51.3% (active) | -67.2% (active) | -15.1% (active) | -56.1% (active) | -34.7% (active) | -75.2% (active) |
| COc1ccc(-c2n[nH]c(=O)c3nc(NC(=S)Nc4ccc(Oc5ccccc5)cc4)sc23)cc1 | 102% | 89.3% | 110% | 84% | 104% | 102% | 102% | 105% | 79.7% | 88.9% |
| CC(C)=CCNc1ncnc2c1ncn2C1OC(CO)C(O)C1O (stereo not given) | -89.4% [1 mM] (active) | 7.4% [1 mM] (active) | 32.4% [1 mM] | -54.7% [1 mM] (active) | -71.2% [1 mM] (active) | 4.72% [1 mM] (active) | -24.2% [1 mM] (active) | -41.8% [1 mM] (active) | 92.7% [1 mM] | 26.9% [1 mM] |
| CSc1nc(C)c([N+](=O)[O-])c(N)n1 | 109% | 91% | 104% | 96.5% | 114% | 105% | 109% | 104% | 84.7% | 91.8% |
| Cc1ccc2nc(NC(=O)CSc3nc(-c4ccccc4)c(C#N)c4nnnn34)sc2c1 | 119% | 97.8% | 109% | 113% | 120% | 113% | 103% | 100% | 108% | 99.5% |
| O=c1ccc(=O)n(-c2nc(-c3ccc([N+](=O)[O-])cc3)cs2)[nH]1 | 97.7% | 95.2% | 114% | 105% | 88.4% | 95% | 98.1% | 97.3% | 102% | 101% |
| O=C(Nc1ccc(Cl)cc1)Oc1c(Cl)c(Cl)c(Cl)c(Cl)c1Cl | 97.9% | 89.9% | 93.7% | 92.9% | 106% | 92.9% | 83.2% | 94.8% | 100% | 96.8% |
| CCOC(=O)C(=Cc1ccc(-c2ccccc2)cc1)C(=O)OCC | 36.6% | 20% | 70.6% | 53.3% | 43% | 37.5% | 52.5% | 21.4% | 44.4% | 42.5% |
| COc1ccc2c(c1)c(-c1nc(-c3c[nH]c4ncccc34)cs1)cn2CCCN1CCOCC1 | 41.5% | -5.12% (active) | 5.55% (active) | 9.85% (active) | -9.75% (active) | 43.9% | -34.4% (active) | 33.6% | 49.9% | 10% |
| CCOC(=O)C#Cc1c(C(=O)OCC)nnn1Cc1ccc(C(F)(F)F)cc1 | 60.5% | 3.87% (active) | 74.4% | 88.1% | -7.11% (active) | 86.6% | 94.8% | 43.3% | 74.2% | 30.5% |
| O=C(/C=C/c1cccc(Cl)c1Cl)Nc1ncc(Cc2ccccc2Cl)s1 | 53.3% | 13.4% | 62.1% | 75% | 37.8% | 82.2% | 21.4% | 11.5% | 78.1% | 12.5% |
| CC(=O)c1ccc(Nc2nccc(-c3ccc4ccccc4c3)n2)cc1 | 105% | 59.6% | 101% | 102% | 85.1% | 93.6% | 100% | 100% | 104% | 97.6% |
